# Screening data from PubChem.
# In the library only some 8.1% were active in any assay of this set; here they are far more common.
# ELG1 repair inh = ELG1-dependent DNA repair inhibition; 330,000 tested, 2.3% active; Potency, µM (highest dose often 46.1 µM), for the others: top-dose activity change, negative = inhibition, hits mostly inhibitors; HEK293T ELG1-luciferase reporter, luminescence, 16 h; DNA damage induced by 5-fluorouridine; further: on the % scale 0 is the no-effect control and ±100 the full control effect; nearly all actives have a fitted effect of over 55% in size
#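 Reporter activity after DNA damage by 5-fluorouridine is monitored. Compound-treated cells incubate 16 hr at 37 °C, then ONE-Glo is added for 30 min before luminescence reading.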
# MCF10A rereplic = induces DNA re-replication in MCF 10a normal breast cells; MCF 10A DNA re-replication, Hoechst nuclear intensity, 48 h; Potency, µM (titrated, usually from 46.1 µM), for inactives: at the highest dose activity, positive = re-replication, actives largely listed as activators; 350,000 tested, 2.9% active; AID 624296; further: % of control where 0% means no effect; nearly all actives have a fitted effect of over 50% in size
# SW480 rerep = induces DNA re-replication in SW480 colon adenocarcinoma cells | Potency, µM (top dose mostly 46.1 µM), for inactives: top-dose re-replication activation, hits mostly activators | 340,000 tested, 1.8% active | AID 624297 | SW480 DNA re-replication, Hoechst DNA content imaging, 48 h; further: % of control where 0% means no effect; nearly all actives have a fitted effect of over 55% in size
#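 Quantitative HTS format with DMSO vehicle controls; 48 hr drug incubation at 37 C, then 40 min Hoechst staining and scanning imager measurement at 405 nm excitation.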
# KB-3-1 tox = kills parental KB-3-1 adenocarcinoma cells; KB-3-1 viability, CellTiter-Glo ATP luminescence, 72 h; Potency, µM (doses to about 46.1 µM), usual class: cytotoxic; 400,000 tested, 1.4% active; AID 1347075; further: on the % scale 0 is the no-effect control and ±100 the full control effect; nearly all actives have a fitted effect of over 60% in size
#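 KB-3-1 cells, DMEM (no phenol red) + 10% FBS; compound by pin transfer, 72 h, 37 °C. Readout: CellTiter-Glo luminescence after 10 min. Data normalized, curve-fitted.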
# KB-V1 MDR tox = KB-V1 MDR subline cytotoxicity; KB-V1 MDR cells viability, CellTiter-Glo, 72 h; Potency, µM (series often up to 46.1 µM), usual class: cytotoxic; 400,000 tested, 3.4% active; AID 1347076; further: on the % scale 0 is the no-effect control and ±100 the full control effect; nearly all actives have a fitted effect of over 60% in size
#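 KB-V1 MDR subline cells in DMEM (phenol-red free, 10% FBS) exposed to compounds in qHTS concentration series for 72 h at 37 degrees C. Viability read by CellTiter-Glo luminescence; concentration-effect curves fitted after normalization and correction.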
# * hit, by the source's call; i = inactive; u = inconclusive; x = no result given; [ ] = another dose, or the depositor's remark. The call rests on the fitted dose curve; in most records, active means well fitted curve in the direction sought with a large enough effect; inconclusive means small, poorly fitted or top-dose-only effect, or another doubt; inactive means no such curve, though single readings can be large; an effect the other way counts as inactive or inconclusive. Potency means the concentration at half of the fitted maximal effect.
SMILES,ELG1 repair inh,MCF10A rereplic,SW480 rerep,KB-3-1 tox,KB-V1 MDR tox
Cc1ccc2c(c1)Oc1ccc([N+](=O)[O-])cc1C(=O)N2,0%,-16%,0%,i,i
Cc1ccc(S(=O)(=O)/N=C(\CCl)N2CCOCC2)cc1,15µM*,u,u,u,i
CCn1c(CN2CCC(C)CC2)nc2cc(NC(=O)c3ccc([N+](=O)[O-])cc3)ccc21,x,x,x,i,i
Cc1cc(C(=O)CN2C(=O)C(=O)N(CC(C)C)C2=O)c(C)n1C1CC1,u,13%,u,i,18µM*
COC(=O)c1ccccc1OCC(=O)NC1CCCCC1,14%,22%,-3%,i,u
C=CCC[C@@H](Cc1ccc(F)cc1)C(=O)OC[C@H](C)NC(=O)[C@@H](CC=C)CC(=O)N(CCO)Cc1ccccc1,u,-10%,-2%,i,i
CCC(C)NS(=O)(=O)c1ccc(S(=O)(=O)N2CCCC3(CCCCC3)C2)cc1 (stereo not given),u,u,8%,5.8µM*,3.7µM*
CCc1c(C)[nH]c2ccccc2c1=O,2%,-3%,-2%,i,i
O=C(O)c1cccnc1Sc1ccc(Br)cc1,12%,-6%,-3%,i,i
C=CCOC(=O)C1=C(C)NC(SC)=C(C#N)C1c1cccs1 (stereo not given),-19%,u,u,12µM*,6.5µM*
Cc1c(C(=O)N(C)Cc2nc3ccccc3c(=O)[nH]2)oc2ccccc12,u,10µM*,16µM*,18µM*,8.2µM*
CC(C)OC(=O)N(C)C[C@H]1OCc2cnnn2CCCC(=O)N([C@H](C)CO)C[C@H]1C,x,x,x,i,i
Cc1ccc(NC2=C(N3CCCCC3)C(=O)c3ccccc3C2=O)cc1,-23%,5.8µM*,2.9µM*,u,i
O=C(CN1C(=O)NC2(CCCC2)C1=O)OCC(=O)c1cccc(Cl)c1,6%,-16%,-37%,i,i
CCCCOc1ccccc1NC(=O)Cn1c(-c2nonc2N)nc2ccccc21,28%,0.79µM*,u,4.6µM*,1.8µM*
CCOc1ccccc1Oc1cn[nH]c1-c1ccc(O)cc1O,-19%,7%,-7%,i,i
O=C(Nc1ccccc1C(=O)NCc1ccc(Cl)cc1)c1ccco1,u,19%,u,i,8.2µM*
COc1cc(OC)c(NC(=O)c2ccc3c(c2)N(Cc2ccc(C)cc2)CCS3)cc1Cl,x,x,x,i,i
CC1(C(=O)Nc2ccc3c(c2)OCCO3)CSCC(=O)N1Cc1ccco1 (stereo not given),x,x,x,i,i
CCCCC(=O)NC1(C(F)(F)F)C(=O)Nc2c1c(=O)[nH]c(=O)n2-c1ccc(C)c(C)c1 (stereo not given),x,x,x,i,u
COCCOC(=O)C1=C(C)NC(C)=C(C(=O)OCCOC)C1/C=C/c1ccccc1OC,-13%,0%,4%,i,i
CCCc1c(-c2cccc(Cl)c2)ncn1CCc1ccccc1OC,x,x,x,u,15µM*
Cc1ccc(NC(=O)CSc2nc3ccccc3c(=O)n2CCCN2CCCCC2)cc1C,-1%,15µM*,u,u,u
O=c1c2cn[nH]c2nc(SCc2ccccc2F)n1-c1ccc(Br)cc1,u,18µM*,u,i,i
NC(c1csc(Nc2ccc(C(=O)c3ccccc3)cc2)n1)c1ccccc1Cl (stereo not given),x,x,x,u,21µM*
SMILES,ELG1 repair inh,MCF10A rereplic,SW480 rerep,KB-3-1 tox,KB-V1 MDR tox
CCCCNc1c(-c2ccc(-c3ccc(C(C)=O)cc3)c(OC)c2)nc2cnccn12,9.2µM*,21µM*,23µM*,i,i
Cc1cc(C(=O)CN2C(=O)C(=O)N(Cc3ccccc3)C2=O)c(C)n1CC1COc2ccccc2O1 (stereo not given),6.5µM*,4.6µM*,14%,i,i
Cc1ccc(NC(=O)c2sc3nc(N4CCOCC4)c4c(c3c2N)CC(C)(C)OC4)cc1,u,u,15%,i,i
COc1ccc(-c2cc(-c3nnc(COC(=O)C4CC4)o3)c3ccccc3n2)cc1OC,7.3µM*,u,21µM*,u,u
O=C(CCS(=O)(=O)c1ccc(Br)cc1)Nc1ccc(Cl)c(C(F)(F)F)c1,x,x,x,i,i
O=C(c1ccccc1)c1ccc(Oc2ccc([N+](=O)[O-])cc2[N+](=O)[O-])cc1,x,12µM*,3.3µM*,u,u
CCOC(=O)c1c(NC(=O)/C=C/C(=O)O)sc(C)c1-c1ccc(F)cc1,10%,u,0%,u,u
CCc1cccc(OCC(=O)Nc2cc(Cl)ccc2-n2cncn2)c1,-24%,u,4.6µM*,i,i
CCOC(=O)c1sc2nc(C(C)C)c3c(c2c1N)CCC3,6%,3.7µM*,18µM*,i,u
COc1ccc(NS(=O)(=O)c2cccc(NC(=O)C3=NN(c4ccccc4)C(=O)CC3)c2)cc1,9.2µM*,7%,-4%,u,i
O=C(CN1CCN(S(=O)(=O)N2CCCCCC2)CC1)Nc1cc(Cl)ccc1Cl,u,5%,-12%,i,i
Cc1ccc(-c2csc(=Nc3ccccc3)n2Cc2ccc3c(c2)OCO3)cc1C,x,x,x,i,i
Cc1ccc(-c2csc(NC(=O)c3cc([N+](=O)[O-])ccc3N3CCOCC3)n2)cc1,17%,4%,-1%,i,i
CC(=O)Nc1ccc(NC(=O)COc2cc(O)c3c(c2)OC(C)(C)CC3=O)cc1,15%,6%,-11%,i,i
Cc1cccc(-n2c(SCC(=O)Nc3ncc(Cl)cc3Cl)nc3ccccc32)c1,15%,15%,u,2.9µM*,u
COCCNC(=O)c1cnn2c(C(F)(F)F)cc(-c3ccc(C)cc3)nc12,5.8µM*,4%,-4%,i,i
COc1ccc(-n2c(C)cc(C(=O)CCl)c2C)cc1,28%,6.5µM*,2.6µM*,6.5µM*,u
N#Cc1ccc(OCc2nnc(SCC(=O)c3ccccc3)n2-c2ccccc2)cc1,15µM*,u,-3%,i,i
COc1cccc(C2(C)NC(=O)N(CC(=O)c3cc(C)n(C4CC4)c3C)C2=O)c1 (stereo not given),0%,-1%,-4%,i,16µM*
COc1ccc(N/C=C\C(=O)c2ccc3c(c2)OCO3)cc1OC,u,15%,3%,i,i
